Source: PubChem
The sample as a whole holds a higher share of hits than the screen did.
TbREL1 primary: TbREL1 inhibition, primary screen | actives 0.49% (n = 89,000) | P86926 | AID 1117264 | inhibition, % at 9.66 µM | TbREL1 RNA ligation, FRET fluorescence;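 active means inhibition above the mean inhibition across all screened compounds plus 3 SD, cut at about 11% in these data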
Target sequence (P86926 whole entry, looked up): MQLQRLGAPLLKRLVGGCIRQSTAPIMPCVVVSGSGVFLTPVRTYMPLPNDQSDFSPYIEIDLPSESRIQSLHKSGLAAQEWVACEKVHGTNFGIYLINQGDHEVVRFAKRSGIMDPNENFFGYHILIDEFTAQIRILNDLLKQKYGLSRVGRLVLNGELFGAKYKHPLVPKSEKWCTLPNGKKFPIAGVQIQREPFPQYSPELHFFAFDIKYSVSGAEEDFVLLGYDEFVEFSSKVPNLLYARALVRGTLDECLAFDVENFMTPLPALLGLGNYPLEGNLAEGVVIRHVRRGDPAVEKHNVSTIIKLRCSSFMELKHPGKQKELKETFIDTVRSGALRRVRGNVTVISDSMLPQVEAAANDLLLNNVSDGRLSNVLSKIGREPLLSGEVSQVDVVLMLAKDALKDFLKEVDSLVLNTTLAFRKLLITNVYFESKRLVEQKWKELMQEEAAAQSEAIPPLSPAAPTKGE
TbREL1 conf: TbREL1 inhibition, confirmation; shares compounds with TbREL1 primary; TbREL1 RNA ligation, FRET fluorescence; inhibition, % at 9.66 µM; actives 37% (n = 390); AID 1117282;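 active means mean inhibition across replicates above a set limit taken from the earlier primary screen, cut at about 11% in these data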
Numbers stand for hits; n = inactive.

SMILES | TbREL1 primary | others
COc1ccc(N2CCN(CCCNC(=O)CCc3cccc(Cl)c3)CC2)cc1 | n
CCOc1cc(NC(=O)CCl)c(OCC)cc1NC(=O)CCl | 12 | TbREL1 conf=n
COc1ccc(C)c(NC(=O)[C@@H]2CCCN2S(=O)(=O)c2cccc3cccnc23)c1 | n
COc1ccc(S(=O)(=O)N2CCN(CC(O)CN3CCOCC3)CC2)cc1 (stereo not drawn) | n
Cc1ccc(S(=O)(=O)N2CCCC2C(=O)N2CCN(c3ccccc3)CC2)cc1C (stereo not drawn) | n
S=C(Nc1cccc(Cl)c1)N(CCCN1CCCC1)Cc1cccn1Cc1ccc(Cl)cc1 | 11 | TbREL1 conf=n
O=C1CCC[C@H]2C[C@H](NCc3ccccc3F)CC[C@]23CCCN13 | n
COc1ccc([C@H]2OC(=O)C[C@H]2C(=O)N2CCCC2)cc1OC | n
Cc1nnc(SCC(=O)NC2CCCc3c2cnn3-c2ccc(F)cc2F)o1 (stereo not drawn) | n
COc1cc(/C=N/O)ccc1OCc1ccc(C(=O)O)cc1 | n
CN(C)[C@@H]1CCN(c2cccc3c2S(=O)(=O)N2CC[C@@H](C2)O3)C1 | n
COc1ccc(C(=O)N2CCn3c2nc2ccccc23)cc1 | n
Nc1ccc(-c2nc3ccc(-c4nc5ccccc5o4)cc3[nH]2)cc1 | n
CC(=NNC(=O)CSc1nnc(-c2ccc(C(C)(C)C)cc2)n1-c1ccccc1)c1cccc2ccccc12 | n
CN1CCCCC(NC(=O)C23CC4CC(CC(C4)C2)C3)C1=O (stereo not drawn) | n
CC(C)CNS(=O)(=O)CC1NCc2cc3c(cc21)OCO3 (stereo not drawn) | n
C#CCOCCOCCOCCNc1nc(N2CCN(C(=O)[C@H](CCCCN)n3cc([C@@H](N)[C@H](C)CC)nn3)CC2)nc(N2CCN(C(=O)[C@H](CCC(=O)O)n3cc([C@@H](N)CCCCN)nn3)CC2)n1 | n
CCCCNC(=O)NS(=O)(=O)c1ccc(NC(=O)CSc2nnc(-c3ccc(Cl)cc3)n2N)cc1 | n
CCN=C1NC(c2ccccc2C(F)(F)F)C(C(=O)OC)=C(C)N1Cc1ccc(C(F)(F)F)cc1 (stereo not drawn) | 12 | TbREL1 conf=17
COC(=O)[C@]12CCCCC=C1N(Cc1ccc(OC)cc1)C(=O)[C@@H]2CC(=O)NCCc1ccccc1OC | n
COc1ccc(-n2c(COc3ccccc3)nnc2SCc2nc3ccccc3[nH]2)cc1 | n
CC(C)c1nnc(NC(=O)CCC(=O)NCc2ccc3c(c2)OCO3)s1 | 17.6 | TbREL1 conf=n
COc1cccc2cc(C(=O)N3CCN(c4ccccc4F)CC3)c(=O)oc12 | n
Cn1c(=O)c2cc(S(=O)(=O)N3CCN(c4ccccc4Cl)CC3)ccc2n(C)c1=O | n
O=C(C1CCN(CCCc2ccccc2)CC1)N1CCCCC1 | 12 | TbREL1 conf=n
SMILES | TbREL1 primary | others
CC(C)[C@H](NC(=O)c1ccc(Cl)c(Cl)c1)C(=O)N1CCC[C@H]1C(=O)NCCc1ccccc1Cl | n
COC(=O)C1=C(C)N(Cc2ccc(Cl)cc2)C(=S)NC1c1ccc(OC)cc1 (stereo not drawn) | n
Cc1cccc(CN[C@@H]2CC[C@@]34CCCN3C(=O)CCC[C@H]4C2)c1 | n
CC(C)(C)Cc1c(C2CCCCC2)nc2ccc(Cl)cn12 | n
COCc1cc(N2CCN(C(=O)OC(C)(C)C)C[C@H]2C)ccc1N1CCS(=O)(=O)CC1 | n
O=C(O)CCCNC(=O)Cc1ccccc1 | 17 | TbREL1 conf=n
COc1ccc(C=Nn2c(-c3ccccc3F)n[nH]c2=S)cc1OCc1ccccc1 | n
COC(=O)C(C[N+](=O)[O-])C1=C(O)CC(C)(C)CC1=O (stereo not drawn) | n
CCCCOCCCNC(=O)C[C@H]1C[C@@]2(C(=O)OC)C(=C[C@H](C(C)(C)C)O[C@@H]2C)N(Cc2ccc(Cl)cc2Cl)C1=O | n
O=C1CCC[C@H]2C[C@H](NCc3ccccc3Cl)CC[C@]23CCCN13 | n
Cc1ccc(C(=O)C2COC(=O)C2)cc1 (stereo not drawn) | 20 | TbREL1 conf=n
Cc1ccccc1C(=O)n1ccc2ccc(-c3ccc4ccn(Cc5ccc(C#N)cc5)c4c3)cc21 | n
O=C(NCCc1c[nH]c2ccccc12)c1ccc2c(c1)ncn2C1CCCCC1 | n
CCOC(=O)c1cccc(NC(=O)CN(C)S(=O)(=O)c2ccco2)c1 | n
COCC(=O)N1CCC(C(=O)NC2CCCc3ccccc32)CC1 (stereo not drawn) | n
Cc1ccc(S(=O)(=O)N2c3ccc(F)cc3C[C@H]2CSc2ccccc2)cc1 | n
COC(=O)C1=C(C)N(Cc2ccccc2)C(=NCC(C)C)N[C@H]1c1cccc(F)c1 | n
COc1cc(Br)cc2cc(C(=O)N3CCN(c4ccccn4)CC3)c(=O)oc12 | n
COC(=O)C1=C(C)N(C)C(=NCC2CC2)NC1c1ccccc1C(F)(F)F (stereo not drawn) | n
C[C@@H](O[Si](c1ccccc1)(c1ccccc1)C(C)(C)C)[C@@H]1NC(=O)[C@@H]2C[C@]3(Br)c4ccccc4N(S(=O)(=O)c4ccccc4)[C@@H]3N2C1=O | n
COc1ccc(-n2c(SCc3ccc([N+](=O)[O-])cc3)nnc2-c2ccco2)cc1 | n
CCC(=O)c1ccc(OC(=O)c2cnccn2)cc1 | 17 | TbREL1 conf=n
Nc1ccc2c(S(=O)(=O)O)cccc2c1S(=O)(=O)O | n
COC(=O)C1=C(C)N(C)C(=NCc2ccccc2C(F)(F)F)NC1c1ccc(F)cc1 (stereo not drawn) | n
O=C(O)c1cc(N/N=C/c2ccc(-c3ccc(F)cc3)o2)ccc1Cl | n
SMILES | TbREL1 primary | others
CCCCNC(=O)NS(=O)(=O)c1ccc(NC(=O)CSc2ncnc3scc(-c4ccc(C)cc4)c23)cc1 | n
COC(=O)c1cc(S(=O)(=O)N2CCCN(C(C)=O)CC2)cn1C | n
Cc1cc(C(N)=O)c2ccccc2n1 | n
O=C(O)CCc1ccc(-c2ccccc2)n1CC(=O)O | n
COc1ccc(-c2nn3cnnc3s2)cc1OC | 11 | TbREL1 conf=n
c1ccc(-c2ccc(C3=Nn4c(nnc4-c4ccccn4)SC3)cc2)cc1 | n
N#CCSc1nccc(/C=C/c2ccccc2)n1 | 12 | TbREL1 conf=n
O=C1CCC[C@H]2C[C@H](NCc3cccnc3)CC[C@]23CCCN13 | n
O=C(Nc1ccc(Cl)c(Cl)c1)C1CCCN(c2nnc(-n3cccc3)s2)C1 (stereo not drawn) | n
CCOC(=O)[C@@]12CCC3=C1N(CCC3)C(=O)[C@H](CC(=O)NCc1cccs1)C2 | n
CN(C)CCCN(C(=O)CCS(=O)(=O)c1ccccc1)c1nc2cc3c(cc2s1)OCO3 | n
COc1ccc(C(=O)NCCNC(=O)c2cnccn2)cc1 | n
O=C(CNS(=O)(=O)c1ccc(Br)s1)N1CCN(c2ccccn2)CC1 | n
CCN=C1NC(c2ccc(F)cc2)C(C(=O)OC)=C(C)N1Cc1ccc(C(F)(F)F)cc1 (stereo not drawn) | n
O=c1nc2s/c(=C\c3ccco3)c(=O)n2nc1Cc1ccc(F)cc1 | n
Cc1nc(S/C(=C\c2ccc(-c3ccc(C(=O)O)c(Cl)c3)o2)C(=O)O)n[nH]1 | 58 | TbREL1 conf=23
O=C(O)CCCc1nc2ccccc2s1 | n
COC(=O)[C@]12C[C@H](CC(=O)N3CCCCC3)C(=O)N(Cc3ccco3)C1=C[C@H](COCc1ccccc1)O[C@@H]2C | n
NS(=O)(=O)c1ccc(NC(=O)CSc2nnc(-c3cccs3)o2)cc1 | n
COc1ccc(-c2cn3nc(C)c(C)nc3n2)cc1OC | n
Fc1ccccc1OCCCN1CCOCC1 | n
COC(=O)C1=C(C)N(Cc2ccc(C(F)(F)F)cc2)C(=NCc2ccccc2C(F)(F)F)NC1c1cccc(Cl)c1 (stereo not drawn) | 16 | TbREL1 conf=20
O=C(Nc1ccncc1)C1CCCN(S(=O)(=O)c2cccc3cccnc23)C1 (stereo not drawn) | n
Nn1c(SCC(=O)Nc2cccc3ccccc23)nnc1-c1cc(-c2ccc(Cl)cc2)n[nH]1 | n
CCn1c2ccccc2c2cc(NC(=O)COC(=O)c3cc(Cl)c(N)cc3OC)ccc21 | 12 | TbREL1 conf=n
COC(=O)[C@]12C[C@H](CC(=O)NCc3cccc4ccccc34)C(=O)N(Cc3ccc(Cl)cc3Cl)C1=C[C@H](C(C)C)O[C@@H]2C1CC1 | n
